These results are taken from PubChem BioAssay AID651800 (The Scripps Research Institute Molecular Screening Center, 2012).

One may read the inhibition as the relative decrease from the control value, in per cent.

About 1,300 (0.36%) of roughly 360,000 compounds were called active. The sample holds actives, similar compounds and a random draw of the others, so the mix is not that of the screen. Rule as the data show it: active = inhibition above about 19%; inactive = the rest.

This test has as its system T-cell receptor (TCR). Description: small molecules blocking TCR binding to CD3 – biochemical, fluorescence, TAMRA-labeled TCR probe, primary screen (AID 651800).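 Also: recombinant mutant TCR 2C K166C tagged with TAMRA read by polarization; 0% = receptor in buffer alone and 100% = receptor with positive control.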 The following applies: at 9.4 µM, active compounds read high.
Take `COCCCNC(=O)C[C@H]1C[C@@]2(C(=O)OC)C(=C[C@H](C(C)(C)C)O[C@@H]2C)N(Cc2ccc3c(c2)OCO3)C1=O`: the inhibition was 3.16% (inactive).
As for `COc1ccccc1C(=O)NNC(=O)c1ccc(NC(=O)c2ccccc2)cc1`, the inhibition is 37.3% (active).
The value for `C=CC1=CCN(S(=O)(=O)C(C)(C)C)[C@@H]1CCO` was 5.24% (inactive); that for `Cc1ccc(O)c(/C=N/NC(=O)COc2ccc3c(C)cc(=O)oc3c2)c1` was 35% (active); that for `Cc1ccc(S(=O)(=O)NCCC(=O)NNC(=O)C2COc3ccccc3O2)cc1` (stereo unspecified) was -2.9% (inactive).
Next, `O=C(NCc1ccccc1)[C@H]1CCCN1C(=O)[C@H]1CCCN1C(=O)N1CCOCC1`: 4.79% (inactive); `CCn1c(=S)[nH]c2cc(S(=O)(=O)N3CCOCC3)ccc21`: 1.36% (inactive); `CN1C(=O)C2CC(O)C(SC3CC4C(=O)N(C)C(=O)C4CC3O)CC2C1=O` (stereo unspecified): 0.12% (inactive).
The value for `COc1cccc(CNC(=O)[C@H]2CCCN2C(=O)[C@H]2CCCN2C(=O)c2ccc(F)cc2)c1` was 5.75% (inactive); that for `Nc1nc(CC(=O)CSc2ccc(Cl)cc2)nc(Nc2ccc(F)cc2)n1` was 4.84% (inactive); that for `CC(=O)C1=C(C)N(Cc2ccccc2)C(=S)NC1c1cccc(Br)c1` (stereo unspecified) was -1.04% (inactive).
For `C[C@H]1CN([C@@H](C)CO)C(=O)CCCn2nncc2CO[C@@H]1CN(C)C(=O)Nc1ccc(N2CCN(C)CC2)cc1`, the inhibition is 3.36% (inactive).
The value for `COC(=O)C1=C(C)N(Cc2cccc(C(F)(F)F)c2)C(=NCc2cccc(C(F)(F)F)c2)NC1c1ccccc1C(F)(F)F` (stereo unspecified) was 7% (inactive).
Next, `CCN(C(=O)Nc1cccc2ccccc12)c1ccccc1`: 66.9% (active); `CCN(CC)c1ccc(C(=O)N/N=C(\C)c2cccc(OC)c2)cc1`: 6.48% (inactive).
Regarding `COC(=O)[C@]12C[C@H](CC(=O)NCc3ccccc3)C(=O)N(CCC3=CCCCC3)C1=C[C@H](C(C)(C)C)O[C@@H]2C`, the inhibition is -4.03% (inactive).
The value for `O=C(N/N=C/c1cc([N+](=O)[O-])ccc1O)/C(=C\c1cccs1)NC(=O)c1ccccc1` was 30.9% (active).
Next, `CC1=CC(C)(C)NC(=S)N1NC(=O)c1ccccc1Cl`: -4.79% (inactive); `O=C(C(=O)N1CCC(CNC(=O)c2cccnc2Cl)CC1)c1cccs1`: 0.67% (inactive); `CCOCC(=O)NCc1ccc2c(c1)cc(C)n2C`: 28.4% (active).
With `CNS(=O)(=O)c1ccc2c(c1)[nH]c(=S)n2C`, the inhibition is 45.4% (active).
For `CC12CCC(C(=O)N(NC(=O)c3ccccc3O)C1=O)C2(C)C` (stereo unspecified), the inhibition is 33.6% (active).
`COc1ccc(/C(N)=N/OC(=O)CCCc2ccccc2)cc1`: the inhibition was 3.62% (inactive).
Next, `COc1ccc(NC(=O)N(C)C[C@@H]2OCCCC[C@@H](C)Oc3ccc(NC(=O)NC4CCCCC4)cc3C(=O)N([C@H](C)CO)C[C@@H]2C)cc1`: 4.84% (inactive).
Next, `CCCCOCC1CN(CCCC)S(=O)(=O)c2c(Oc3ccc(F)cc3)cccc2O1` (stereo unspecified): 0.77% (inactive); `Cc1ccc2nc(-c3ccc(NC(=O)CN(C)S(=O)(=O)c4ccccc4)cc3)sc2c1`: 8.35% (inactive); `Cc1ccc(C(=O)NNC(=O)c2ccncc2)cc1S(=O)(=O)N1CCCCC1`: -4.33% (inactive).
For the compound `CCC(=O)NC(=S)Nc1ccc(NC(=O)c2ccco2)c(Cl)c1`, the inhibition was 27.1% (active).
In the case of `CN(C)C(=O)c1cccn(Cc2cccc(C(F)(F)F)c2)c1=O`, the inhibition was 4.33% (inactive).
In the case of `COc1ccc2c(-c3ccccc3)cc(SCC(=O)N(C)C3CCS(=O)(=O)C3)nc2c1` (stereo unspecified), the inhibition was 1.46% (inactive).
The value for `O=C(CCNC(=O)c1ccccc1Cl)NN=Cc1ccco1` was -5.52% (inactive); that for `CCN(CC)c1ccc2cc(C(N)=O)/c(=N\NC(=O)c3ccncc3)oc2c1` was 30.5% (active); that for `Cc1ccc(C(=O)N/C(=C\c2cccs2)C(=O)NCCc2ccccn2)cc1C` was 2.48% (inactive).
For `COC(=O)C1=C(C)N(Cc2ccc(C(F)(F)F)cc2)C(=NCc2ccccc2)NC1c1ccccc1C(F)(F)F` (stereo unspecified), the inhibition is -1.22% (inactive).
Next, `Oc1ccc(N=Cc2sc3ccccc3c2Cl)cc1`: 89.3% (active); `O=C1[C@@H](c2ccccc2)[C@@H](c2ccccc2)N1c1ccccc1`: 4.73% (inactive).
Next, `CCCCc1ccc(NC(=O)CN2C(=O)NC(Cc3ccccc3)C2=O)cc1` (stereo unspecified): -0.34% (inactive); `Nc1ncnc2c1ncn2[C@@H]1O[C@H](C(=O)N[C@@H](CCc2ccccc2)C(=O)N2CCCN(Cc3cccs3)CC2)[C@@H](O)[C@H]1O`: 3.68% (inactive).
Take `CN1C(=O)C(Br)(Br)CC1c1cccnc1` (stereo unspecified): the inhibition was -8.3% (inactive).
The value for `Cc1c(CC(=O)N2CCN(C(=O)C3COc4ccccc4O3)CC2)c(=O)oc2c(O)c(O)ccc12` (stereo unspecified) was 82.2% (active); that for `COc1ccc(C2(CNC(=O)Cc3ccc(OC)c(OC)c3)CCCC2)cc1` was 8.2% (inactive).
Next, `CCOC(=O)c1c(N)c(C#N)nn1-c1ccccc1C(=O)OC`: -3.5% (inactive); `CC(=O)C1=C(C)N(Cc2ccc(Cl)cc2)C(=S)NC1c1ccc(F)cc1` (stereo unspecified): 3.88% (inactive); `C[C@@H](CN1C2=NC[C@@H](Cc3ccccc3)N2C[C@H]1Cc1ccc(O)cc1)NC(=O)CCC1CCCCC1`: -8.44% (inactive).
`Cc1ccc(CCC(=O)Nc2ncc(Cc3cc(Cl)ccc3Cl)s2)o1`: the inhibition is -1.49% (inactive).
The value for `COc1cccc(CNC(=O)[C@H]2CCCN2C(=O)[C@H]2CCCN2C(=O)C2CCCCC2)c1` was -0.26% (inactive).
For `O=C(NCc1ccccc1)[C@@H]1CCCN1C(=O)[C@@H](NS(=O)(=O)c1ccc(F)cc1F)C1CCCCC1`, the inhibition was -7.08% (inactive).
As to `CC1CCN(C(=O)c2ncn3c2C(=O)N[C@@H](C)C3)CC1`, the inhibition is 3.49% (inactive).
The value for `CCOc1ccc(-n2c(O)c(/C=N/Nc3nnc(C)c(=O)[nH]3)c3ccccc3c2=O)cc1` was 43.9% (active); that for `CC(=O)c1c(C)[nH]c(C(=O)COc2ccc3c(C)cc(=O)oc3c2)c1C` was -7.65% (inactive).
Next, `O=C(N/N=C/c1ccoc1)c1ccc(Cl)cc1Cl`: 2.14% (inactive).
